Data: PubChem BioAssay (NCATS)
Several values for one entry are separate records, joined by “and”; a condition that tells them apart may be missing. Equal entries are not always repeated. Activity calls are given as the source filed them. Calls come from the whole dose curve; as a rule, active = well fitted activation curve with a large enough effect; inconclusive = small, poorly fitted or top-dose-only effect; inactive = flat fitted curve, though single readings scatter.

Biological target: Peroxisome proliferator-activated receptor alpha (Homo sapiens) (UniProt Q07869)
Assay: qHTS assay for small molecule agonists of the peroxisome proliferator-activated receptor alpha (PPARalpha) signaling pathway (AID 651778); note: % of control where 0% means no effect
Details: PathHunter PPARalpha complementation, chemiluminescence, 6 h; max response: active compounds read high
Procedure, shortened: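 Cells plated at 2,000/well and held overnight at 37 C, 5% CO2, then compound added by pin tool for 6 hr; after PathHunter detection reagent and 60 min at room temperature, chemiluminescence from enzyme complementation was read.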

Peroxisome proliferator-activated receptor alpha (Homo sapiens), sequence (Q07869 whole entry, looked up): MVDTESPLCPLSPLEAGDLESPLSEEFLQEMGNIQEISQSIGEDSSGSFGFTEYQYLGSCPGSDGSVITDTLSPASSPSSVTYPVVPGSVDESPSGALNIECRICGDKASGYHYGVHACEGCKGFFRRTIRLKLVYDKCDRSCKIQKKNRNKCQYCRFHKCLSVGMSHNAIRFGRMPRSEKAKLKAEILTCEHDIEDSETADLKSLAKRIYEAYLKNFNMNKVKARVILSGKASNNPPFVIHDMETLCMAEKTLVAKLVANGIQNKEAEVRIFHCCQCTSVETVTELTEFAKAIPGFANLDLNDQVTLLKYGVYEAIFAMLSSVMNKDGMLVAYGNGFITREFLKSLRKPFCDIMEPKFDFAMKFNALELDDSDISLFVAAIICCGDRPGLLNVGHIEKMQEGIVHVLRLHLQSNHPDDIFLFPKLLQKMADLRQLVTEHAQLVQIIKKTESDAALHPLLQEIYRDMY

With `CC(=O)[C@H]1CC[C@H]2[C@@H]3CCC4=CC(=O)CC[C@]4(C)[C@H]3CC[C@]12C` as the molecule, how does the max response read?
The max response was 1.94% (inactive) and -2.09% (inactive) and -1.65% (inactive).

Which max response does the source give for `N[C@@H](Cc1ccc(O)c(O)c1)C(=O)O` here?
The max response was -1.63% (inactive).

Which max response does the source give for `Nc1nc(N)c2nc(CNc3ccc(C(=O)NC(CCC(=O)O)C(=O)O)cc3)cnc2n1` (stereo not drawn) here?
The max response was -1.16% (inactive).
